The list is not random: actives were taken first. Their share in the collection is about 9.9%.
ALDH1A1 block: blocks purified human ALDH1A1 activity; P00352; Purified ALDH1A1, NADH fluorescence, propionaldehyde substrate; Potency, µM (doses to about 75.3 µM), for the others: at the top dose activity, negative = inhibition, most hits filed as inhibitors; 220,000 compounds, 7.3% hits; active means well fitted inhibition curve with a large enough effect, not every such curve was filed as active; inconclusive means small, poorly fitted or top-dose-only effect, or another doubt; inactive means no such curve, though single readings can be large or run the other way;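 further: plate controls were no enzyme wells and a reference inhibitor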
JMJD2E inh: JMJD2E (human) inhibition; JMJD2E catalytic domain, FDH-coupled NADH fluorescence (FDH is formaldehyde dehydrogenase); Potency, µM (doses to about 57.1 µM), inactives show at the top dose activity change, negative = inhibition, usual class: inhibitors; 230,000 compounds, 1.6% hits; active means well fitted inhibition curve with a large enough effect, not every such curve was filed as active; inconclusive means small, poorly fitted or top-dose-only effect, or another doubt; inactive means no such curve, though single readings can be large or run the other way;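 further: 0% = wells with enzyme and -100% = buffer wells without enzyme; nearly all actives have a fitted effect of over 50% in size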
Tau fluor counter: counter-screen for tau fibril formation inhibitors. tau K18 P301L Alexa594 fluorescence, heparin fibrillization. 280,000 compounds, 0.93% hits. Potency, µM (series often up to 57.7 µM), for the others: at the highest dose activity change, negative = decrease. AID 1463; further: nearly all actives have a fitted effect of over 55% in size
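Human K18 P301L tau (15 uM unlabeled plus 0.24 uM Alexa 594-labeled, final) in 100 mM sodium acetate pH 7 was mixed with compound and 20 uM heparin and incubated 6 hr at 37 C.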
Tau ThT inhib: tau fibrillization inhibition (ThT binding); P10636; recombinant tau K18 P301L, heparin-induced fibrillization, ThT fluorescence; Potency, µM (titrated, usually from 57.4 µM), for the others: at the top dose activity, negative = inhibition, hits mostly inhibitors; 270,000 compounds, 2.1% hits; AID 1460; further: nearly all actives have a fitted effect of over 55% in size
Target sequence (P10636 561-689 P618L limits assumed): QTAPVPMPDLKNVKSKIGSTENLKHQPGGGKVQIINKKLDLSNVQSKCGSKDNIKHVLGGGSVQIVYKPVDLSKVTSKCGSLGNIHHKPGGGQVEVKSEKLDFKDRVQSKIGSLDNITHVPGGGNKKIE
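Using a mix of unlabeled (15 uM) and Alexa 594-labeled (0.24 uM) tau K18 P301L, heparin-triggered fibrillization over 6 hr at 37 C was scored by ThT fluorescence.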
Tau fibril FP: inhibitors of human tau fibril formation. P10636. 280,000 compounds, 0.39% hits. K18 P301L tau heparin fibrillization, Alexa594 FP, 6 h. AID 1468. Potency, µM (titrated, usually from 57.7 µM), for the others: at the top dose activity, negative = inhibition, usual class: inhibitors; further: nearly all actives have a fitted effect of over 55% in size
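Quantitative HTS format: compounds meet 15 uM recombinant K18 P301L tau and Alexa 594-tau tracer in 100 mM sodium acetate pH 7; 20 uM heparin triggers fibrillization at 37 C over 6 hr; FP gives the signal.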
HPGD inh: HPGD (human) dehydrogenase inhibition; AID 894; P15428; purified HPGD, NADH fluorescence kinetic, PGE2 substrate; Potency, µM, for inactives: at the highest dose activity change, negative = inhibition, usual class: inhibitors; 150,000 compounds, 4.3% hits; active means well fitted inhibition curve with a large enough effect, not every such curve was filed as active; inconclusive means small, poorly fitted or top-dose-only effect, or another doubt; inactive means no such curve, though single readings can be large or run the other way
Target sequence (P15428 whole entry, looked up): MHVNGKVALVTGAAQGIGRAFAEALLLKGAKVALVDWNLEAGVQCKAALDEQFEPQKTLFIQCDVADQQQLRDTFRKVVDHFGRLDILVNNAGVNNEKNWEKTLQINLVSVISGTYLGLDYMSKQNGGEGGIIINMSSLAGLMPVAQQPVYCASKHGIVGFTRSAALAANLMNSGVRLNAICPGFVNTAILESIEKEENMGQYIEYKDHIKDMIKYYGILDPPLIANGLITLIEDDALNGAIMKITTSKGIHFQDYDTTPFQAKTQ
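NADH formation kinetics: reaction with 30 uM PGE2 and 1 mM NAD+ (final), 20 nM enzyme, Tris-HCl pH 8 with Tween 20, after 15 min compound preincubation at room temperature. Fluorescence change, last versus first of five reads.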
Starred values were filed as active, the others as inactive; ? = inconclusive; · = no result given; [ ] = remark or other dose. Unless noted, the call rests on the fitted dose curve; in most records, active means well fitted curve in the direction sought with a large enough effect; inconclusive means small, poorly fitted or top-dose-only effect, or another doubt; inactive means no such curve, though single readings can be large; an effect the other way counts as inactive or inconclusive. Unless noted, on the % scale 0 is the no-effect control and ±100 the full control effect; potency means the concentration at half of the fitted maximal effect.

SMILES	ALDH1A1 block	JMJD2E inh	Tau fluor counter	Tau ThT inhib	Tau fibril FP	HPGD inh
CC1=C(C(=O)Nc2cc(Cl)ccc2C)C(c2ccccc2F)n2ncnc2N1 (stereo not given)	·	·	1%	7%	4%	·
O=C(NC(=S)Nc1cc(C(F)(F)F)ccc1Cl)c1ccccc1	25µM*	0%	-6%	-4%	-5%	-11%
CC(C)OCCCNC(=O)C1CCC(CNS(=O)(=O)c2ccccc2)CC1 (stereo not given)	3.5µM*	-1%	-8%	-3%	-2%	?
CCOC(=O)/C(C#N)=C\c1cc(C)n(-c2ccccc2)c1C	?	-3%	-26%	?	-8%	-15%
Cc1cc(C)cc(-n2c(SCC(=O)Nc3cccc(F)c3)nc3c([nH]c4ccccc43)c2=O)c1	·	·	-16%	10%	?	·
CCCSc1nnc(CSc2nc3nc(C)cc(C)n3n2)o1	5%	10%	-2%	-1%	-2%	-12%
CC(CC(=O)O)Nc1ccccc1O (stereo not given)	-4%	20µM*	-8%	?	-8%	·
CCN(CC(=O)Nc1c(C(=O)OC)[nH]c2ccc(Cl)cc12)c1ccc2c(c1)OCO2	?	?	7.9µM*[quencher]	?	12%	·
CCCCNC(=O)c1ccccc1Cl	15%	-1%	-12%	-12%	-5%	8.9µM*
Cc1cc(/C=C2/C(=N)N3C(=NC2=O)SN=C3S(C)(=O)=O)c(C)n1-c1ccc(F)cc1	28µM*	32µM*	-1%	-22%	10%	·
COC(=O)c1c(NC(=O)C2SC(=NC3CCCCC3)C(C(N)=O)=C2N)sc2c1CCCC2 (stereo not given)	0%	?	16µM*[quencher]	?	?	-19%
CCOC(=O)C1CCN(CCC(=O)Nc2ccc(F)cc2)CC1	11%	3%	-2%	0%	-1%	·
COC(=O)c1c(C)oc(C)c1S(=O)(=O)NC(c1ccccc1)c1ccccc1	·	2%	-18%	·	5%	·
CC1CCC(C(C)C)C(OC(=O)CSc2nc(N)cc(=O)[nH]2)C1 (stereo not given)	4.5µM*	-3%	-13%	-11%	-13%	-10%
CCOC(=O)C(NC(=O)NCc1ccccc1OC)(OCC)C(F)(F)F (stereo not given)	10%	-2%	0%	-2%	8%	-5%
CCC1CCCCN1C(=O)CSc1nnc(-c2ccco2)o1 (stereo not given)	20µM*	8%	-3%	-17%	-1%	-4%
Cn1c(SCc2ccc(F)cc2)nc2ccc(C(=O)NCc3ccc(F)cc3)cc21	·	·	?	-8%	0%	·
CCOC(=O)c1sc(=S)n(-c2ccc3c(c2)OCO3)c1N	10µM*	8%	-15%	-15%	10%	7.9µM*
Cc1ccc(-c2sc(C(=O)Nc3ccc(Br)cc3)cc2CC(=O)O)cc1	·	·	-29%	?	-9%	·
Cc1cc(/C=C2\C(=N)N3C(SCc4ccccc4)=NSC3=NC2=O)c(C)n1Cc1ccccc1	-2%	-3%	-7%	-10%	4%	?
COc1cccc(-c2ccc3c(N)c(C(=O)NC4CC4)sc3n2)c1	·	?	16µM*[quencher]	?	13%	·
COc1ccc(Cc2nnc(N/N=C/c3ccc(Br)cc3)[nH]c2=O)cc1OC	11%	8%	-14%	-9%	-11%	·
Clc1cccc(Cl)c1C1=NOC(c2nnc(-c3ccccc3)o2)C1 (stereo not given)	·	-1%	-17%	-11%	-5%	·
C=CCn1c(SCC(=O)c2ccccc2)nnc1-c1ccc2c(c1)OCO2	25µM*	-11%	-14%	?	-6%	5.6µM*
CCOC(=O)c1c(C2COc3ccccc3O2)csc1N (stereo not given)	?	-1%	25µM*[quencher]	?	9%	-24%
CC(=O)c1cccc(NS(=O)(=O)c2ccc3[nH]c4c(c3c2)CCCCCC4)c1	·	·	14µM*[quencher]	-7%	5%	·
CCOc1ccc2nc(SCC(=O)Nc3nonc3C)[nH]c2c1	-2%	-15%	-22%	-21%	8%	·
COc1ccc([N+](=O)[O-])cc1NS(=O)(=O)c1cccc(C(=O)O)c1	·	4%	3%	2%	-2%	·
Cc1nc(-c2ccc(C)c(S(=O)(=O)N3CCC(C(=O)NCc4ccc(Cl)cc4)CC3)c2)no1	·	·	-14%	6%	?	·
CCOC(=O)c1ccc(N=c2sc(C(=O)OC)cc(=O)n2Cc2ccco2)cc1	1.4µM*	-5%	1%	4%	1%	-17%
